Bioassay records from PubChem BioAssay.
Sampled rows, rich in hits. Any-hit rate of the full collection: about 6.5%.
Giardia killer: Small Molecules that selectively kill Giardia lamblia: qHTS; Giardia lamblia trophozoite viability; 340,000 compounds, 0.15% hits; activity change, % at 7.66 µM, hits read low; in the data active = activity change below about -80%; inconclusive = between about -30% and that limit;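 also: parasites exposed to compound for two days anaerobically before the ATP read; % is scaled to controls: 0 for no effect and ±100 for the full control effect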
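Luminescent ATP signal served as the viability read-out, measured 15-30 min after adding ATP detection reagent to trophozoites that had been incubated with compounds for 48 hrs at 37 deg C anaerobically at 100 cells/well.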
HT1080NT lethal: qHTS for induction of synthetic lethality in tumor cells producing 2HG: qHTS for the HT-1080-NT fibrosarcoma cell line. HT-1080-NT fibrosarcoma viability, CellTiter-Glo ATP luminescence, 48 h. Potency, µM (highest dose often 46.1 µM), inactives show top-dose activity, negative = less viability, hits mostly cytotoxic. 360,000 compounds, 1.6% hits. AID 686970, 2013;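 also: NT is the 2HG producing partner of a matched IDH1 knockdown line; potency is read from the fitted curve at half-maximal effect; 0% = DMSO-treated cells and -100% = media-only wells without cells; nearly all actives have a fitted effect of over 55% in size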
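HT-1080-NT; 750 cells/well; 5% FBS RPMI; 48 h compound, 37 degrees C; CellTiter-Glo luminescence; curve fitting and curve-class assignment.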
HepG2 viability: qHTS for Inhibitors of TGF-b: Cytotox Counterscreen; HepG2 CAGA-GFP viability, ATP luminescence, 18 h; Potency, µM (top dose mostly 46.1 µM), for inactives: at the highest dose activity change, negative = cytotoxicity, usual class: cytotoxic; 410,000 compounds, 0.76% hits; also: potency is read from the fitted curve at half-maximal effect
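HepG2 CAGA-GFP cells (1000/well, DMEM with 1% FBS) received compound, then TGF-beta at 500 pg/mL final, and were incubated 18 hours at 37 degrees C. Viability was read by CellTiter-Glo luminescence. Media-only wells were set as complete cell-killing and DMSO as no toxicity.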
HT1080 IDH1KD tx: qHTS for induction of synthetic lethality in tumor cells producing 2HG: qHTS for the HT-1080-IDH1KD cell line; 360,000 compounds, 2% hits; AID 686971, 2013; HT-1080 IDH1 knockdown viability, ATP luminescence, 48 h; Potency, µM (doses to about 46.1 µM), for the others: at the top dose activity, negative = toxicity, actives largely listed as cytotoxic;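 also: potency is read from the fitted curve at half-maximal effect; 0% = DMSO wells and -100% = cell-free medium wells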
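Assay cells: HT-1080 with IDH1 knockdown, 750 per well, RPMI/5% FBS. Exposure: 48 h at 37 °C following 2 h pre-incubation. Read: CellTiter-Glo luminescence; fitted concentration-response, curve class assigned.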
IL1B secr inh: qHTS for Inhibitors of Inflammasome Signaling: IL-1-beta AlphaLISA Primary Screen; THP-1 LPS/ATP IL-1B secretion, AlphaLISA, 16 h; active compounds read low; activity change, % at 57.5 µM; 360,000 compounds, 4.7% hits; in the data active = activity change below about -50%; inconclusive = mostly about -30% to -49%; also: % is scaled to controls: 0 for no effect and ±100 for the full control effect
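Secreted IL-1B measured by AlphaLISA bead assay after 16 h compound exposure of THP-1 cells; compounds (final up to 57.5 uM) added 1 h before LPS (250 ng/mL) and ATP (1.25 mM) stimulation; lower signal means less secretion.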
TGFb inhibitor: qHTS for Inhibitors of TGF-b. 410,000 compounds, 1.2% hits. AID 588855, 2011. HepG2 CAGA-GFP TGF-b/SMAD3 reporter, GFP fluorescence, 18 h; TGF-beta stimulated, 500 pg/mL final. Potency, µM (highest dose often 46.1 µM), for inactives: top-dose activity, negative = inhibition, actives largely listed as inhibitors; also: potency is read from the fitted curve at half-maximal effect; % is scaled to controls: 0 for no effect and ±100 for the full control effect; nearly all actives have a fitted effect of over 65% in size
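Smad-responsive CAGA-GFP expression was quantified in HEPG2 cells exposed to compounds and 500 pg/mL final TGF-beta for 18 h at 37 degrees C; unstimulated wells defined full inhibition.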
Starred values were filed as active, the others as inactive; ? = inconclusive; . = not tested or not shown; [ ] = dose if it differs, or a comment. Unless noted, calls follow the shape of the dose curve; as a rule, active = well fitted curve in the direction sought with a large enough effect; inconclusive = small, poorly fitted or top-dose-only effect, or another doubt; inactive = no such curve, though single readings can be large; an effect the other way counts as inactive or inconclusive.

SMILES	Giardia killer	HT1080NT lethal	HepG2 viability	HT1080 IDH1KD tx	IL1B secr inh	TGFb inhibitor
CCCCCCCCCCCCCCCC[n+]1ccc(CC(O)c2c(C)[nH]c3ccccc23)c2ccccc21 (stereo not drawn)	.	.	8.9µM*	.	.	?
CC(=O)Nc1nc(-c2ccc([N+](=O)[O-])cc2)cs1	-14	-13%	-20%	-6%	-13	-4%
CN=C1c2cc3cc(OC)ccc3n2CCN1Cc1ccccc1	0	16µM*	-22%	23µM*	-91*	?
Clc1ccc(-c2n[nH]c3c2CCCC3)cc1	13	18%	-31%	-3%	0	?
O=C(Nc1nc(-c2ccc(Cl)s2)cs1)c1ccco1	?	-3%	-8%	-8%	-84*	?
COc1ccc(C(=O)c2ccc(Cl)cc2)cc1	8	?	-3%	6%	0	?
Cc1onc(C(=O)N2CCN(Cc3ccccc3)CC2)c1[N+](=O)[O-]	12	3%	4%	11%	-22	-9%
COCC(C)n1c(C)cc(C(=O)COC(=O)CNC(=O)c2ccccc2)c1C (stereo not drawn)	-7	8%	0%	0%	-11	6%
Cc1noc(C)c1CSc1nc2ccccc2c(=O)n1-c1ccc(F)cc1F	-12	?	-9%	16µM*	-12	6%
CCN(CC)C(=O)c1ccc2nc([C@H]3C[C@H](O)[C@@H](CO)O3)[nH]c2c1	.	-2%	-7%	14%	14	-6%
C#CCn1c(=NC(=O)c2cc(-c3cccs3)nc3ccccc23)sc2cc(S(N)(=O)=O)ccc21	23	?	1%	26µM*	16	-2%
CCOC(=O)c1c(CSCc2ccccc2)oc2ccc(O)c(CN(C)C)c12	-11	21µM*	22µM*	18µM*	-82*	?
Cc1ccc(S(=O)(=O)N2C[C@H]3n4c(=O)ccc(=O)n4C[C@H](OC(=O)NCc4ccccc4)[C@@]3(O)C2)cc1	.	?	6%	?	0	-7%
CC1CC1C(=O)OCC(=O)Nc1ccc(S(=O)(=O)N2CCOCC2)cc1 (stereo not drawn)	0	3%	10%	2%	1	-25%
CNc1ccccc1C(=O)OC(C)C(=O)Nc1ccc(Cl)cn1 (stereo not drawn)	17	0%	-13%	4%	-75*	-35%
O=C(Nc1ccccc1N1CCCCC1)C1CCN(C(=O)c2ccc(Cl)cc2)CC1	-19	-5%	0%	-4%	-72*	?
COc1ccc(Cc2c(-c3ccc(F)cc3)nc3ccc(Br)cn23)c(C)c1	.	10%	0%	10%	-1	-6%
COC(=O)c1cc(NC(=O)Nc2cccc(Cl)c2)ccc1Cl	-4	13µM*	-90%	?	-97*	16µM*
COc1ccc(C=CC(=O)c2cc(O)ccc2O)cc1	-23	16µM*	-4%	18µM*	?	-3%
Cc1ccc(NC(=O)c2sc(N)nc2-c2ccc([N+](=O)[O-])cc2)cc1C	-10	0%	1%	1%	-8	11%
Cc1ccc(S(=O)(=O)NC(=NCC(=O)O)c2ccccc2)cc1	4	-1%	3.2µM*	-3%	-9	4%
O=C1C2C(c3ccccc3)CC=CC2C(c2ccc(C(F)(F)F)cc2)N1Cc1ccccc1 (stereo not drawn)	-11	.	-57%	.	.	13µM*
Fc1ccc(Nc2nc(NCc3ccccc3)nc3ccsc23)cc1	.	21µM*	13µM*	-25%	?	?
CC[C@@H](C)[C@H](CN[C@H](CNC)C(C)C)NC[C@@H](C)c1ccc(CC(C)C)cc1	3	?	-111%	?	-23	?
COc1ccc(CNC(=O)CSc2nc(-c3ccccc3)cc(-c3cccs3)c2C#N)cc1	9	-8%	-19%	-17%	33	-5%
SMILES	Giardia killer	HT1080NT lethal	HepG2 viability	HT1080 IDH1KD tx	IL1B secr inh	TGFb inhibitor
CC(=O)O[C@H]1[C@H](O)[C@H](Oc2c(O)c(C)c3c4c2[C@@H](C)CC[C@@H]4[C@@H](C)C[C@H]3C=C(C)C)O[C@@H](C)[C@H]1O	15	?	-114%	?	-77*	11µM*
O=S(=O)(Nc1ccc2c(c1)OCCO2)c1ccc(F)cc1	7	0%	-27%	-18%	-9	-1%
N/C(=N\N=Cc1ccc2c(c1)OCO2)NN=Cc1ccc2c(c1)OCO2	?	-12%	-42%	?	-99*	?
COC(=O)[C@]12CCCCC=C1N(Cc1ccco1)C(=O)[C@H](CC(=O)N1CCSCC1)C2	.	-4%	.	5%	-6	.
CCOC(=O)N=S(N)(=O)c1ccccc1 (stereo not drawn)	0	8%	-1%	-1%	-4	21%
COc1ccc(CC(=O)Nc2nc3ccccc3s2)cc1S(=O)(=O)N1CCOCC1	7	-22%	-22%	-13%	-26	5%
COc1ccc(NC(=O)COC(=O)CN2C(=O)C3CC=CCC3C2=O)c([N+](=O)[O-])c1 (stereo not drawn)	-11	-8%	-3%	0%	7	-9%
CCCCOC(=O)c1ccc(NC(=O)C(=O)NCc2ccco2)cc1	11	11%	-20%	-12%	67	0%
C/C(CC(=O)Nc1ccc(Cl)cc1Cl)=N\NC(N)=S	4	10µM*	-26%	7.9µM*	-12	?
CC1(C)CC(N2CCCC2)=CC(=[N+]2CCCC2)C1	-12	?	-31%	?	-8	?
COC(C(=O)NNS(=O)(=O)c1ccccc1[N+](=O)[O-])c1ccccc1 (stereo not drawn)	1	0%	-11%	4%	38	6%
S=C(NCCCN1CCOCC1)NCCCN1CCOCC1	-9	17%	-1%	5%	0	-17%
COc1cccc(-c2[nH]nc3c2C(c2ccc(C)o2)C(C#N)=C(N)O3)c1 (stereo not drawn)	-4	1%	-23%	5%	-15	-6%
CCC(C)c1ccc(Nc2ncccc2C#N)cc1 (stereo not drawn)	-4	-5%	-1%	-13%	0	-5%
CCCCNc1c(-c2ccc(OC)c(SC(C)CC)c2)nc2cnccn12 (stereo not drawn)	-18	-8%	-77%	0%	-67*	?
O=C(COC(=O)/C=C/c1ccc([N+](=O)[O-])cc1)Nc1ccc2[nH]c(=O)[nH]c2c1	-5	0%	-3%	6%	4	0%
Cc1ccc(S(=O)(=O)c2nc(S(C)(=O)=O)sc2N2CCC(C)CC2)cc1	7	-1%	-8%	?	-84*	-8%
CSc1ccc(CN2CCN(Cc3ccc([N+](=O)[O-])cc3)CC2)cc1	4	?	-2%	-29%	-67*	0%
